DT40 TDP1 CPT: growth inhibition of DT40 Tdp1-/-;hTDP1 cells with camptothecin (screen for TDP1 inhibitors) | chicken DT40 Tdp1-/-;hTDP1 cells + 20 nM CPT, ATP luminescence, 48 h | Potency, µM (top dose mostly 46.2 µM), inactives show top-dose activity change, negative = growth inhibition, actives largely listed as inhibitors | actives 12% (n = 420,000) | AID 686979; note: potency is the fitted concentration of half-maximal effect; nearly all actives have a fitted effect of over 55% in size
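Cell growth measured by CellTiter-Glo luminescence after a minimum 48 h, 37 C compound exposure with 20 nM CPT in Tdp1-knockout DT40 cells stably expressing hTDP1, seeded 400/well; qHTS titration format.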
VP16 counter: counter-screen for ROR gamma inhibitors: Gal4-VP16 reporter. Drosophila S2 Gal4-VP16 UAS-luciferase, luminescence, 20 h. Potency, µM (doses to about 53.6 µM), without a hit: at the highest dose activity, negative = inhibition, most hits filed as inhibitors. actives 3.5% (n = 310,000). AID 2546;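 note: Gal4-VP16 expression switched on by copper sulfate through the metallothionein promoter; potency is the fitted concentration of half-maximal effect; nearly all actives have a fitted effect of over 50% in size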
ELG1 repair inh: ELG1-dependent DNA repair inhibition | HEK293T ELG1-luciferase reporter, luminescence, 16 h; DNA damage induced by 5-fluorouridine | Potency, µM (doses to about 46.1 µM), inactives show top-dose activity change, negative = inhibition, most hits filed as inhibitors | actives 2.3% (n = 330,000); note: potency is the fitted concentration of half-maximal effect; nearly all actives have a fitted effect of over 55% in size
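Reporter activity after DNA damage by 5-fluorouridine is monitored. Compound-treated cells incubate 16 hr at 37 °C, then ONE-Glo is added for 30 min before luminescence reading.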
IL-1B inflam inh: blocks inflammasome-driven IL-1 beta release. THP-1 LPS/ATP IL-1B secretion, AlphaLISA, 16 h; stronger effect = lower value. activity change, % at 57.5 µM. actives 4.7% (n = 360,000); in the data active = activity change below about -50%; inconclusive = mostly about -30% to -49%
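THP-1 cells pretreated 1 hr with compounds (up to 57.5 uM final), then stimulated with LPS (250 ng/mL final) plus ATP (1.25 mM final); secreted IL-1B measured by AlphaLISA after 16 hr, decreased signal indicating inhibition.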
RORg inh: blocks mouse ROR gamma transcriptional activity; actives 5.4% (n = 310,000); Drosophila S2 Gal4-RORgamma UAS-luciferase reporter, 20 h; P51450; AID 2551; Potency, µM (doses to about 53.6 µM), inactives show at the highest dose activity change, negative = inhibition, hits mostly inhibitors; note: potency is the fitted concentration of half-maximal effect; nearly all actives have a fitted effect of over 60% in size
Target sequence (P51450 whole entry, looked up, the tested form may be a part): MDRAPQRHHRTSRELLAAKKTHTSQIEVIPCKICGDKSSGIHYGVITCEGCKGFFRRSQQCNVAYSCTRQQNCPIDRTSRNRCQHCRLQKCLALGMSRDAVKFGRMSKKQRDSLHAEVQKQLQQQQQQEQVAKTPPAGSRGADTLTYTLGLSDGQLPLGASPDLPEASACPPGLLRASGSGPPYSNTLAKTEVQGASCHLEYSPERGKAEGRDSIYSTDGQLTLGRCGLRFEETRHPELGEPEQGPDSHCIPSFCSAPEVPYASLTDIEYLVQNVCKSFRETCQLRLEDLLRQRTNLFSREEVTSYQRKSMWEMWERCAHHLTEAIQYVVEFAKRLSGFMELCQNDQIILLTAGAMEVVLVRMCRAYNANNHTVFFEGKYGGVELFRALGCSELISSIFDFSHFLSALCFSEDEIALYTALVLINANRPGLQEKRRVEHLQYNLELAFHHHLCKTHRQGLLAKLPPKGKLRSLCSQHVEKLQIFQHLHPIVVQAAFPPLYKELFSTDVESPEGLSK
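Luminescence from a UAS-regulated Photinus luciferase reporter in stably transfected Drosophila Schneider cells is measured; decreased signal marks ROR gamma inhibition. Fusion expression is induced by 700 uM copper sulfate for 20 hr.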
TDP1 cell noCPT: qHTS for Inhibitors of human tyrosyl-DNA phosphodiesterase 1 (TDP1): qHTS in cells in absence of CPT | DT40 Tdp1-/- hTDP1 cells, no CPT, ATP luminescence, 48 h | Potency, µM (doses to about 46.2 µM), for inactives: at the highest dose activity change, negative = growth inhibition, actives largely listed as inhibitors | actives 15% (n = 420,000) | AID 686978, 2013; note: potency is the fitted concentration of half-maximal effect; nearly all actives have a fitted effect of over 55% in size
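Compound effects on proliferation are scored in DT40 Tdp1-/-;hTDP1 cells in the absence of CPT. ATP levels (CellTiter-Glo luminescence) are recorded after a ≥48 hr, 37 °C incubation.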
Starred values were filed as active, the others as inactive; ? = inconclusive; . = no result given; [ ] = remark or other dose. An excerpt weighted towards active compounds, which were near 21% of everything screened. Unless noted, calls come from the whole dose curve; as a rule, active = well fitted curve in the direction sought with a large enough effect; inconclusive = small, poorly fitted or top-dose-only effect, or another doubt; inactive = no such curve, though single readings can be large; an effect the other way counts as inactive or inconclusive. % is set by controls: 0 for no effect and ±100 for the full control effect.

SMILES	DT40 TDP1 CPT	VP16 counter	ELG1 repair inh	IL-1B inflam inh	RORg inh	TDP1 cell noCPT
CCN1C(=O)[C@H]2[C@@H](c3ccc(-c4ccc(F)cc4)cc3)N[C@@](CC(C)C)(C(=O)OC)[C@H]2C1=O	13µM*	.	-19%	-66*	.	18µM*
Cc1cc(C)c(C(N)=O)c(SCC(=O)c2cc(C)n(-c3cc(C)on3)c2C)n1	1.2µM*	.	?	23	.	0.52µM*
CSc1ncc(C(=O)Nc2ccc(C)c(Cl)c2)c(-c2ccccc2)n1	23µM*	.	.	.	.	?
O=C(/C=C/c1ccco1)NC(=S)Nc1ccc(Cl)cn1	-25%	?	?	42	8.9µM*	-2%
COc1ccc(OC)c(S(=O)(=O)CC(O)CS(=O)(=O)c2ccccc2)c1 (configuration not stated)	?	-7%	12%	-16	-3%	-27%
COC(=O)c1sc2ccccc2c1S(=O)(=O)N1CCN(c2ccc(C(C)=O)cc2)CC1	16µM*	.	.	.	.	?
C=CC[C@@H](Cc1ccc(F)cc1)C(=O)OC[C@@H]1CCCN1C(=O)[C@@H](CC=C)CC(=O)N[C@@H](CO)Cc1ccccc1	?	.	?	-10	.	18µM*
CC(C)CN1C(=O)C(=Nc2cccnc2)c2ccccc21	3.7µM*	2%	10%	79	27%	4.6µM*
Cc1ccc(NS(=O)(=O)c2ccc(NC(=O)N3CCCC3)cc2)cc1C	0%	.	.	.	.	-16%
CC(=O)Nc1ccc(S(=O)(=O)NCCc2csc3nc(-c4cccc(C)c4)nn23)cc1	?	.	.	.	.	21µM*
Cc1ccc(-c2c[nH]c(=S)n2-c2ccccc2)cc1	?	5µM*	9%	3	1.3µM*	-20%
CC(C)Oc1ccc(C(=O)Nc2nnc(C3=COCCO3)o2)cc1	18µM*	.	?	4	.	?
Cc1cc(C)c(NC(=O)CN(C)C(=O)c2ccc(OCc3ccccc3)cc2)c(C)c1	?	.	?	0	.	?
COc1ccc(NS(=O)(=O)c2cccc(C(=O)N3CCN(C/C=C/c4ccccc4)CC3)c2)cc1	23µM*	.	.	-3	.	16µM*
COc1ccccc1OCc1ccc(C(=O)NN)o1	15%	0%	15%	12	-5%	5%
COc1cccc(N2C(=O)CC(N3CCN(S(=O)(=O)c4ccccc4[N+](=O)[O-])CC3)C2=O)c1 (configuration not stated)	0%	.	.	8	.	8%
CCOC(=O)c1c(NC(=O)CSc2nc3cccnc3n2C)sc(C(C)=O)c1C	18µM*	-3%	?	-2	1%	13µM*
CCOC1=C2CN(S(=O)(=O)c3ccc(C)cc3)C(c3ccc(CC)cc3)CC2n2c(=O)n(-c3ccccc3)c(=O)n2C1 (configuration not stated)	-20%	.	.	-11	.	-19%
OCCNc1c2ccccc2nc2c(F)c(F)c(F)c(F)c12	2.1µM*	7.9µM*	?	-93*	10µM*	2.3µM*
O=[N+]([O-])c1ccc(N2CCCCC2)nc1N1CCCCC1	?	6%	5%	-2	?	21µM*
CSc1nnc(C)c(/C=C/Nc2ccc(C)cc2)n1	-15%	5%	-23%	-1	-26%	18µM*
COc1ccc(NC(=O)CSc2ncc(-c3ccc(Cl)cc3)[nH]2)cc1OC	?	.	.	.	.	15µM*
Cc1ccc(Nc2ncc(C(=O)Nc3ccc(F)cc3F)c3ccccc23)cc1Cl	16µM*	.	.	.	.	?
O=C(Cc1ccc(Br)cc1)N1CCN(C(=O)c2ccccc2)CC1	9%	.	1%	-16	.	5%
CCCC(=O)OCC(=O)Nc1ccc(OC(F)F)cc1	-5%	2%	10%	-2	16%	-7%
SMILES	DT40 TDP1 CPT	VP16 counter	ELG1 repair inh	IL-1B inflam inh	RORg inh	TDP1 cell noCPT
O=C(CCC(=O)c1cccs1)NNC(=O)c1cccc(Cl)c1	?	.	15%	22	.	23µM*
CC1=C(c2ccc(C)cc2)S(=O)(=O)NC1=NCCCN1CCN(c2ccccc2F)CC1	?	.	.	.	.	16µM*
N#Cc1ccc2c(c1)C[C@]1(CCCCN3C(=O)c4ccccc4C3=O)Oc3c(c(=O)oc4ccc(F)cc34)C2O1	.	4%[10 µM]	.	.	7%[10 µM]	.
Cc1ccc(N(C)S(=O)(=O)c2ccc3[nH]cc(C(=O)O)c(=O)c3c2)cc1C	-1%	.	.	.	.	-15%
Cc1nc2nc(NCc3ccc(Cl)cc3)[nH]n2c(=O)c1Cc1ccccc1	-18%	.	.	.	.	-15%
Nc1ccccc1N=c1ssnc1Cl	?	-20%	-1%	21	-40%	?
Cc1ccsc1C(=O)N1CCC1(C)C(=O)Nc1ccc2c(c1)OCCO2 (configuration not stated)	-23%	.	.	-7	.	?
CC(C)(C)NC(=O)Cn1c(SCC(=O)N2CCCCCC2)nc2ccccc21	-18%	-9%	1%	-6	32%	-18%
Clc1nc(CN2CCOCC2)nc2sc3c(c12)CCC3	10%	23%	1%	-30	?	1%
CS(=O)(=O)N1Cc2cc(C(=O)NCC3CC3)nc(-c3cccc(-c4cccnc4)c3)c2[C@H]1CCO	-16%	.	.	-30	.	-28%
Cc1noc(C)c1-c1nccc(NCc2ccccc2)n1	?	5%	.	.	-5%	?
Cc1ccc(NC(=S)NCCc2c[nH]c3ccccc23)cc1	?	20µM*	?	-19	7.9µM*	23µM*
CCc1ccc(NC(=O)CSc2ccc(-c3sc(C)nc3C)nn2)cc1	?	-10%	?	72	-2%	?
Cc1ccc(NC(=O)C(=O)NCC(c2cccnc2)N2CCN(C)CC2)cc1 (configuration not stated)	-12%	.	.	.	.	-8%
C=CCn1c(=O)[nH]c(=O)c2c(N)c(C(=O)c3ccc(OC)cc3)sc21	-4%	.	.	2	.	?
COc1ccc(CNC(=O)C2=C(C)C(=O)OC23CCN(C(C)=O)CC3)cc1	3%	.	.	.	.	-21%
CC(C)(C)c1ccc(CN2C3=NCCCN3c3ccccc32)cc1	7.3µM*	?	-22%	-54*	-5%	7.3µM*
COCCN1C(=O)c2ccccc2C1c1nnnn1-c1ccc2c(c1)OCCO2 (configuration not stated)	-9%	.	.	0	.	5%
c1ccc(CN2C3=NCCCN3c3ccccc32)cc1	-16%	-20%	-10%	-4	-22%	-32%

Assay outcomes deposited in PubChem BioAssay by National Center for Advancing Translational Sciences (NCATS).
